According to PubChem BioAssay (NCATS):
Records with an inconclusive call do not appear. Where a call stands in place of a potency, no number is given. Unmarked numbers belong to inactive results. Activity calls are given as the source filed them. Calls come from the whole dose curve; as a rule, active = well fitted curve in the direction sought with a large enough effect; inconclusive = small, poorly fitted or top-dose-only effect, or another doubt; inactive = no such curve, though single readings can be large; an effect the other way counts as inactive or inconclusive.

Each compound was assayed against Cellular tumor antigen p53 (Homo sapiens) (UniProt P04637) (assay: Primary qHTS for small molecule compounds that upregulate eGFP-tagged delta133p53alpha (in N-terminal) cells. (AID 2060322;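 note: cells pre-induced with doxycycline then dosed without doxycycline; nearly all actives have a fitted effect of over 75% in size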)). Conditions: NCI-H358 eGFP-delta133p53alpha fluorescence, 24 h; activation: hits give high values.
Method in brief: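 NCI-H358 cells pre-induced 24 h with 10 ng/ml doxycycline for eGFP-delta133p53alpha, plated dox-free and exposed 24 h at 37C to titrated compounds. Fixed, Hoechst-stained; gated GFP peak intensity by laser scanning cytometry, normalized to DMSO (0%) and 57.5 uM 5-azacytidine (100%).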

Sequence of Cellular tumor antigen p53 (Homo sapiens) (P04637 whole entry, looked up): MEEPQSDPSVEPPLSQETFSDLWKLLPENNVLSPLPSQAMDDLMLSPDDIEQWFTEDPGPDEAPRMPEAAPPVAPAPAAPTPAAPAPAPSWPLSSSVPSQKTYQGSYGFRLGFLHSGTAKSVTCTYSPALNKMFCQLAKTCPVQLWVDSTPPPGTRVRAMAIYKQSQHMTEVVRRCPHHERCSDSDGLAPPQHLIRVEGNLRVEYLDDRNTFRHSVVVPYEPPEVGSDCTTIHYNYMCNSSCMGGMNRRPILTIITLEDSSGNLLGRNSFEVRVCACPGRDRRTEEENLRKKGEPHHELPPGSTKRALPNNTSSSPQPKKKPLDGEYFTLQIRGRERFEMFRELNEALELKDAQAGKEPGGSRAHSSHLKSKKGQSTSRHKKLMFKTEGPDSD

| Structure (SMILES) | activation [%] |
| --- | --- |
| C=C1[C@@H]2[C@H]3OC(=O)C(=C)[C@@H]3CC[C@@](C)(O)[C@@H]2C[C@@H]1O[C@@H]1O[C@H](CO)[C@@H](O)[C@H](O)[C@H]1O | 15.2 |
| C=C(C)[C@H]1CC[C@]2(C(=O)O)CC[C@]3(C)C(CCC4[C@@]5(C)CCC(=O)C(C)(C)C5CC[C@]43C)C12 (some centres undefined) | -11.6 |
| C=C1C[C@]23C[C@H]1CC[C@H]2[C@@]12C=C[C@H](O)[C@@](C)(C(=O)O1)[C@H]2[C@@H]3C(=O)O | -28.2 |
| CC1CC(=O)C2=C(CCC3(O)C(O)c4c(O)cccc4C(=O)C23O)C1 (centres undefined) | 12.2 |

Each compound was assayed against Aldehyde dehydrogenase, mitochondrial (Homo sapiens) (UniProt P05091) (assay: qHTS for Inhibitors of the Aldehyde Dehydrogenase Family (ALDH2) Primary screen (AID 2061308; note: nearly all actives have a fitted effect of over 55% in size)). Conditions: ALDH2 enzyme inhibition qHTS, 1536-well; series mostly up to 56 µM.

| Structure (SMILES) | Potency | activity change, negative = inhibition |
| --- | --- | --- |
| C=C1C[C@]23C[C@H]1CC[C@H]2[C@]1(C)CC[C@H](O)[C@@](C)(C(=O)O)[C@H]1[C@@H]3C(=O)O | inactive |  |
| CCCOc1ccc(-c2nc(OC)c3ccccc3n2)cc1 | inactive |  |
| COc1cc(/C=C2\CC[C@H]3COC[C@@H](c4cc(F)c(F)c(F)c4)N3C2=O)ccc1-n1cnc(C)c1 | inactive |  |
| CC/C=C/C=C/C1(C)OC(CC(CO)OC)=CC1=O (centres undefined) | inactive |  |
| OC[C@H]1O[C@@H](OC[C@H]2O[C@@H](OC/C=C/c3ccccc3)[C@H](O)[C@@H](O)[C@@H]2O)[C@@H](O)[C@@H]1O | inactive |  |
| CN1[C@@H]2CC[C@H]1CC(NC(=O)n1c(=O)[nH]c3ccccc31)C2 (some centres undefined) | inactive |  |
| COC1CC(=O)C23C(=O)NC(CC(C)C)C2C(C)C(C)=CC3/C=C(\C)CCCC1O (centres undefined) | inactive |  |
| CC1CC(=O)[C@]2(O)C(C(=O)OCCc3ccc(O)cc3)=CO[C@@H](O[C@@H]3O[C@H](CO)[C@@H](O)[C@H](O)[C@H]3O)[C@H]12 (some centres undefined) | inactive |  |
| CC1CCC2C(C)(C)CC(C)(CO)C2(O)C1C(=O)O (centres undefined) | inactive |  |
| CC1CCC2(NC1)OC1C(O)C3C4CCC5CC(O[C@@H]6O[C@H](CO)[C@@H](O)[C@H](O)[C@H]6O[C@@H]6O[C@@H](C)[C@H](O)[C@@H](O)[C@H]6O)CCC5(C)C4CCC3(C)C1C2C (some centres undefined) | inactive |  |
| C=C1CCC2C(C)(C(=O)O)CCCC2(C)C1CCC1=CCOC1=O (centres undefined) | inactive |  |
| C=C(C)C(=O)O[C@H]1[C@H]2C(=C)C(=O)O[C@@H]2C[C@@H](C)/C=C\C(=O)[C@](C)(O)[C@@H]1OC(C)=O | inactive |  |
| CC(=O)OC12CC(C)C(O)C1/C=C(/COC1OC(CO)C(O)C(O)C1O)CCC1C(/C=C(\C)C2=O)C1(C)C (centres undefined) | inactive |  |
| CC1(C)CC[C@]2(C(=O)O[C@@H]3O[C@H](CO)[C@@H](O)[C@H](O)[C@H]3O)CC[C@]3(C)C(=CCC4[C@@]5(C)C[C@H](O)[C@H](O[C@@H]6O[C@H](C(=O)O)[C@@H](O)[C@H](O)[C@H]6O)[C@@](C)(CO)C5CC[C@]43C)C2C1 (some centres undefined) |  | 12.5% [at 11.2 µM] |
| CCN(Cc1cccnc1)C(=O)CN(c1ccc(OC)nc1)S(=O)(=O)c1ccccc1C | inactive |  |
| C=C1C[C@]23C[C@H]1CC[C@H]2[C@]1(C)CCC[C@@]2(CO)C(=O)O[C@H]([C@H]21)[C@@H]3O | inactive |  |
| COC(=O)C[C@H]1C(C)(C)[C@H](OC(C)=O)C2CC3=C4CC(=O)O[C@@H](c5ccoc5)[C@]4(C)CCC3[C@@]1(C)C2=O (some centres undefined) | inactive |  |
| C[C@H]1[C@H](C)CC[C@]2(C(=O)O[C@@H]3O[C@H](CO)[C@@H](O)[C@H](O)[C@H]3O)CC[C@]3(C(=O)O)C(=CCC4[C@@]5(C)CC[C@H](O[C@@H]6O[C@H](CO)[C@@H](O)[C@H](O)[C@H]6O)C(C)(C)C5CC[C@]43C)[C@H]12 (some centres undefined) | inactive |  |
| OC[C@H]1O[C@@H](OCCc2ccccc2)[C@H](O[C@@H]2OC[C@@H](O)[C@H](O)[C@H]2O)[C@@H](O)[C@@H]1O | inactive |  |
| NC(=O)C(O[C@@H]1O[C@H](CO[C@@H]2O[C@H](CO)[C@@H](O)[C@H](O)[C@H]2O)[C@@H](O)[C@H](O)[C@H]1O)c1ccccc1 (some centres undefined) | inactive |  |

| Structure (SMILES) | Potency | activity change, negative = inhibition |
| --- | --- | --- |
| NC(=O)[C@H]1CCCCc2c1[nH]c1ccc(Cl)cc21 | inactive |  |
| C=C1CC[C@@H]2[C@](C)(CO)[C@H](O)CC[C@@]2(C)[C@@H]1C/C=C1/C(=O)OCC1O (some centres undefined) | inactive |  |
| CC1(C)CC=C(c2cnc3ccccc3c2)c2cc(C(=O)Nc3ccc(C(=O)O)cc3)ccc21 | inactive |  |
| CC(CCC1(O)OC2CC3C4CC=C5CC(O[C@@H]6O[C@H](CO)[C@@H](O[C@@H]7O[C@@H](C)[C@H](O)[C@@H](O)[C@H]7O)[C@H](O)[C@H]6O[C@@H]6O[C@@H](C)[C@H](O)[C@@H](O)[C@H]6O)CCC5(C)C4CCC3(C)C2C1C)CO[C@@H]1O[C@H](CO)[C@@H](O)[C@H](O)[C@H]1O (some centres undefined) | inactive |  |
| CCCCCOC(=O)Nc1nc(=O)n(C2O[C@H](C)[C@@H](O)[C@H]2O)cc1F (some centres undefined) | inactive |  |
| N#Cc1cnc2cnc(NCc3cccnc3)cc2c1Nc1ccc(F)c(Cl)c1 | inactive |  |
| CC1OC(O[C@H]2[C@@H](O)C[C@@]3(C)C([C@H](O)C[C@]4(C)C3CC=C3C5CC(C)(C)CC[C@]5(C(=O)OC5OC(CO)C(O)C(O)C5OC5OCC(OC6OCC(OC7OCC(O)C(O)C7O)C(O)C6O)C(OC6OCC(O)(CO)C6O)C5O)CC[C@]34C)[C@]2(C)CO)C(O)C(O)C1O (some centres undefined) |  | -1.36% [at 11.2 µM] |
| CN(C)CCn1cc(S(=O)(=O)c2cccc(F)c2)c2cccnc21 | inactive |  |
| CCOC(=O)c1c(C)nn(-c2cccc([N+](=O)[O-])c2)c1C | inactive |  |
| CC(=O)OC1CC(C)(C(=O)O)CC2C3=CC(=O)C4C5(C)CCC(OC6OC(C(=O)O)C(O)C(O)C6OC6OC(C(=O)O)C(O)C(O)C6O)C(C)(C)C5CCC4(C)C3(C)CCC12C (centres undefined) | inactive |  |
| C/C(=C/CO)CC[C@H]1[C@]2(C)C[C@H](O)CC(C)(C)[C@H]2CC[C@]1(C)O | inactive |  |
| O=C(O)CC(CCc1ccccc1)OC1OC(CO)C(O)C(O)C1O (centres undefined) | inactive |  |
| COC1CCCC/C(C)=C/C2C=C(C)C(C)C3C(CC(C)C)NC(=O)C23C(=O)C1 (centres undefined) | inactive |  |
| CC1=C[C@H](O)[C@H]2C(C)(C)CCC[C@]2(C)[C@@]1(O)CO | inactive |  |
| CC/C=C\CC1C(=O)C=CC1(CCCCC1CCC(=O)O1)OC(C)=O (centres undefined) | inactive |  |
| C[C@]12C[C@@H](O)[C@@H]3C[C@@]1(O[C@@H]1O[C@H](CO)[C@@H](O)[C@H](O)[C@H]1O)[C@]3(COC(=O)c1ccccc1)C(=O)O2 | inactive |  |
| C=C1[C@@H]2[C@H]3OC(=O)C(=C)[C@@H]3CC[C@@](C)(O)[C@@H]2C[C@@H]1O[C@@H]1O[C@H](CO)[C@@H](O)[C@H](O)[C@H]1O | inactive |  |
| C=C(C)[C@H]1CC[C@]2(C(=O)O)CC[C@]3(C)C(CCC4[C@@]5(C)CCC(=O)C(C)(C)C5CC[C@]43C)C12 (some centres undefined) | inactive |  |
| C=C1C[C@]23C[C@H]1CC[C@H]2[C@@]12C=C[C@H](O)[C@@](C)(C(=O)O1)[C@H]2[C@@H]3C(=O)O | inactive |  |
| CC1CC(=O)C2=C(CCC3(O)C(O)c4c(O)cccc4C(=O)C23O)C1 (centres undefined) | inactive |  |
